Columns and labels:
Assay in all cases: log2 ratio of Biotin-Ahx-Ub-VS probe labelling (fragment/DMSO); higher = less target engagement (more negative = stronger competition), active = hit call of the paper (q ≤ 0.05, log2 ratio ≤ -1)
Conditions in all cases: compound concentration: 200 uM; treatment time: 3 h
ALG13 = biological target: T1, ALG13 (UniProt Q9NP73)
T1 sequence (whole entry): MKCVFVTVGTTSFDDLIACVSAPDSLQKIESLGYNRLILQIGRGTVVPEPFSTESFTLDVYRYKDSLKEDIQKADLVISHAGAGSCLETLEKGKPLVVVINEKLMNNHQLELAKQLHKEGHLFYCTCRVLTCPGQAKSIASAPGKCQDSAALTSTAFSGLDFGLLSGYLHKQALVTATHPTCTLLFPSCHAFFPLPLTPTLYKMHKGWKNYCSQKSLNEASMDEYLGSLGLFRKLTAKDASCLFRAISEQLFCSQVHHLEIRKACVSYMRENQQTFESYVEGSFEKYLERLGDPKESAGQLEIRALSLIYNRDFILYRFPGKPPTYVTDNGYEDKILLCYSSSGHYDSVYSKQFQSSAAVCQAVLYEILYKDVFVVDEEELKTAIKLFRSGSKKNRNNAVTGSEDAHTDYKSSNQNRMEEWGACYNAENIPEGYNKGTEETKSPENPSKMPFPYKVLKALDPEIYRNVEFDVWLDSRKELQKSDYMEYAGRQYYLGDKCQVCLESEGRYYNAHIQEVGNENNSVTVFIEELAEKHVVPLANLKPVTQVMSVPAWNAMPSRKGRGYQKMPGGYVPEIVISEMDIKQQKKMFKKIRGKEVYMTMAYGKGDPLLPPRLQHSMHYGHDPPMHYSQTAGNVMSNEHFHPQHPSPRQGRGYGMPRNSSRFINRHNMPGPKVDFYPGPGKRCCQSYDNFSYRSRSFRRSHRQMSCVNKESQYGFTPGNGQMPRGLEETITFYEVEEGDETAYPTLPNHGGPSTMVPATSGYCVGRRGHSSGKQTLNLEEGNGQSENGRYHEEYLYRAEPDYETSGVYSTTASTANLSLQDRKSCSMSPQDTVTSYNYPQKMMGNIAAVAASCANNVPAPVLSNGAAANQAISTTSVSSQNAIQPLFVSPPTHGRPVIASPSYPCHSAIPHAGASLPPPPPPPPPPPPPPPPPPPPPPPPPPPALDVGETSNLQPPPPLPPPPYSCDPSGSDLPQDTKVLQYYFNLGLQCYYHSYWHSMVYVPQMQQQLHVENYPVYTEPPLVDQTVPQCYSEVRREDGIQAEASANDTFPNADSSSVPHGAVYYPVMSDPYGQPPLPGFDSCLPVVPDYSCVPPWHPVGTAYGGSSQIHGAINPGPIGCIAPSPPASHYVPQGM
Summary of the method: (§1)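 Fragment (200 µM) or vehicle was incubated for 3 h with triplicate HEK293T lysate samples of 495 µg, which were then treated with Biotin-Ahx-Ub-VS at 0.5 µM final for 1 h. Labelled DUBs were enriched on NeutrAvidin, digested with LysC and trypsin, and analysed by diaPASEF LC-MS/MS. Values are average log2 fragment/vehicle ratios from an unpaired t-test on global-median-normalised Spectronaut label-free quantities, using proteins with ≥2 unique peptides.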

ATXN3 = ATXN3 (UniProt P54252)
Chain of ATXN3 (P54252 whole entry): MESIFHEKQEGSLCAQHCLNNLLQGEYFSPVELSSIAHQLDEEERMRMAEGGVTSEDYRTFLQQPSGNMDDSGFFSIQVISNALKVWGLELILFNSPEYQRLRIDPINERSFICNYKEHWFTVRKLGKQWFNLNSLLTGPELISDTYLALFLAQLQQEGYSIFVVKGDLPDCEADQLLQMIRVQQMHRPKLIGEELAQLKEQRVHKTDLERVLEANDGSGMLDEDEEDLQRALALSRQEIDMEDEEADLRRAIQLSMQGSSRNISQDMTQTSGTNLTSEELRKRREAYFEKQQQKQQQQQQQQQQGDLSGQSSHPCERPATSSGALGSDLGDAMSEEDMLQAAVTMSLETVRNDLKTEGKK
Summary of the method: as §1

BAP1 = biological target: T2, BAP1 (UniProt Q92560)
T2 sequence (whole entry): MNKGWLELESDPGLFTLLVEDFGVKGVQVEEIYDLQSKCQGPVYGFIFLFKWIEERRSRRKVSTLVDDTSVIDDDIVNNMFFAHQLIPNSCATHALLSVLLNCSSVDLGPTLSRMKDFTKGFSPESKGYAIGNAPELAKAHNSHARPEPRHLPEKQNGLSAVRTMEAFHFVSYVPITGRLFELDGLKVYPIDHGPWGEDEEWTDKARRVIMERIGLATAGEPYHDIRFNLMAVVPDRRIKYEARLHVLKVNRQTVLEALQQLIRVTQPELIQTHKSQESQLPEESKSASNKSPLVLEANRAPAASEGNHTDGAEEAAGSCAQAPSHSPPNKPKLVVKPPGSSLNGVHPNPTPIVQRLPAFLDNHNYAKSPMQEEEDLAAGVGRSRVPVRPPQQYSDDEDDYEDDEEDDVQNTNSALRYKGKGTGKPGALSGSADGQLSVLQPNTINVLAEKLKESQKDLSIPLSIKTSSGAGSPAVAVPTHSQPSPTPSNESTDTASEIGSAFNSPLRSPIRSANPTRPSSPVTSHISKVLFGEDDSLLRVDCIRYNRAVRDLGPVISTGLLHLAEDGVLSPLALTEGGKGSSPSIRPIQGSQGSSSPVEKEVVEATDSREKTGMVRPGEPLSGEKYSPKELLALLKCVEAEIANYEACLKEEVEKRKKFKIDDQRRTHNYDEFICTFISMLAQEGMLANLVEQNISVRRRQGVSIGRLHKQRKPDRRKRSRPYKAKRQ
Summary of the method: as §1

EIF3F = EIF3F (UniProt O00303)
Chain of EIF3F (O00303 whole entry): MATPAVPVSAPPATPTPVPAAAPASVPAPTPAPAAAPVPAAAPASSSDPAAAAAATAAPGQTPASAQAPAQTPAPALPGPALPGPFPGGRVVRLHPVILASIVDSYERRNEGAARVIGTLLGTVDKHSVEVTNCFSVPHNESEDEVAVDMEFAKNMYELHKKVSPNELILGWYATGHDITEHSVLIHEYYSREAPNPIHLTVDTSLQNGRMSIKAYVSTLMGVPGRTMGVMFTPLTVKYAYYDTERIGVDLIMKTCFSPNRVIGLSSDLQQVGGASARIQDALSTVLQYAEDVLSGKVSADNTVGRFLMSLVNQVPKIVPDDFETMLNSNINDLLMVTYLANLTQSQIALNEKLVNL
Summary of the method: as §1

EIF3H = EIF3H (UniProt O15372)
Chain of EIF3H (O15372 whole entry): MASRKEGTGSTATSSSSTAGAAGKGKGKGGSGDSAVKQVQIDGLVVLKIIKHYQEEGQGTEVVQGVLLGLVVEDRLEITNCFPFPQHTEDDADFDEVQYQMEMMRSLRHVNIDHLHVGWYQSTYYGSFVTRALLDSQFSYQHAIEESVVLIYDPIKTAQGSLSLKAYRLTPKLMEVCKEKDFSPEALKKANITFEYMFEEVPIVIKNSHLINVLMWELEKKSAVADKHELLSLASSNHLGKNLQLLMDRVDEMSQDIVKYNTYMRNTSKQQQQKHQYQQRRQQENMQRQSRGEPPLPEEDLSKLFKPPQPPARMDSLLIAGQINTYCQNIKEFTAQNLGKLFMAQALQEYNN
Summary of the method: as §1

FAM105A = biological target: T3, FAM105A (UniProt Q9NUU6)
T3 sequence (whole entry): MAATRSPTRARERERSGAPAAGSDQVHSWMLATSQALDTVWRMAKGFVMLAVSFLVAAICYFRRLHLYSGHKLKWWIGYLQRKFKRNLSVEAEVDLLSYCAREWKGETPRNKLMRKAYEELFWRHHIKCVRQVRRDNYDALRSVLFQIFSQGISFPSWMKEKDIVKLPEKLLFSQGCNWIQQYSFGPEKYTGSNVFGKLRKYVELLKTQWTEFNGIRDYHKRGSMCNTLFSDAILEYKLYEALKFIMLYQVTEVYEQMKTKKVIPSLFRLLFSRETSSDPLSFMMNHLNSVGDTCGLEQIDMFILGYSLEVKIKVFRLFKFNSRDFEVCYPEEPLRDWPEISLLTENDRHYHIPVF
Summary of the method: as §1

OTUB1 = OTUB1 (UniProt Q96FW1)
Chain of OTUB1 (Q96FW1 whole entry): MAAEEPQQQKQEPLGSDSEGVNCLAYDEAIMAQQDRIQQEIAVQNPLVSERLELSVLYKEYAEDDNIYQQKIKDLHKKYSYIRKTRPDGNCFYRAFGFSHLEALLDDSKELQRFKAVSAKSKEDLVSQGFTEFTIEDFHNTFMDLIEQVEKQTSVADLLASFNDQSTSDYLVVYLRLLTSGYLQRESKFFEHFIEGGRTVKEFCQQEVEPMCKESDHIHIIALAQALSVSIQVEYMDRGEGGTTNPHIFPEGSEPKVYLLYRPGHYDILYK
Summary of the method: as §1

OTUD4 = biological target: T4, OTUD4 (UniProt Q01804)
T4 sequence (whole entry): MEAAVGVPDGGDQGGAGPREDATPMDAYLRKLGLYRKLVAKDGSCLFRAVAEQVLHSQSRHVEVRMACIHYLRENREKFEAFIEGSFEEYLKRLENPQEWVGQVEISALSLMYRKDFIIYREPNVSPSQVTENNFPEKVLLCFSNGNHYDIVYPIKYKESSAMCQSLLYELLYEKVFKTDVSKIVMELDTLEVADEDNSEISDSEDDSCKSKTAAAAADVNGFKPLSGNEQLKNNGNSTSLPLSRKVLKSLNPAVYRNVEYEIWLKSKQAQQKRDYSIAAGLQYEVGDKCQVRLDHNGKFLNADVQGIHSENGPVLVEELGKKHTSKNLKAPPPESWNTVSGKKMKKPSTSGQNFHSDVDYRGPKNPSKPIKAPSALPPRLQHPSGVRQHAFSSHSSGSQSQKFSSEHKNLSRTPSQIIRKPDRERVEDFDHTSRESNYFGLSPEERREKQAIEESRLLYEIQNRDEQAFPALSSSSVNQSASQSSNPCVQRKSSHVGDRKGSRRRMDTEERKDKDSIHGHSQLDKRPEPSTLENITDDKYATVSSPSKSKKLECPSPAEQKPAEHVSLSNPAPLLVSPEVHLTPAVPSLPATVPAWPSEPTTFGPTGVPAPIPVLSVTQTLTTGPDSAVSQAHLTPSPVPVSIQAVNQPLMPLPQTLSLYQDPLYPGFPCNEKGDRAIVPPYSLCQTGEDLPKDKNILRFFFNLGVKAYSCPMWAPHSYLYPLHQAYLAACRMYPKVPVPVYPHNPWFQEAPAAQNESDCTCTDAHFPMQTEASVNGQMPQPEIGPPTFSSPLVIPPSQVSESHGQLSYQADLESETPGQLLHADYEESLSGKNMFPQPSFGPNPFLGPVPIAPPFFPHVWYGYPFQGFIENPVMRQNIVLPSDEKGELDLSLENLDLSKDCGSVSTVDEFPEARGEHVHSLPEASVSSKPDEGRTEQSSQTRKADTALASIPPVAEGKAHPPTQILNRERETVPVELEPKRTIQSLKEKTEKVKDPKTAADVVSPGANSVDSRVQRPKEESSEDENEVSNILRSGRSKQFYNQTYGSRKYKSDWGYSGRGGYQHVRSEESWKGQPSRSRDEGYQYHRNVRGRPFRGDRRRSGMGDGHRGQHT
Summary of the method: as §1

OTUD5 = biological target: T5, OTUD5 (UniProt Q96G74)
T5 sequence (whole entry): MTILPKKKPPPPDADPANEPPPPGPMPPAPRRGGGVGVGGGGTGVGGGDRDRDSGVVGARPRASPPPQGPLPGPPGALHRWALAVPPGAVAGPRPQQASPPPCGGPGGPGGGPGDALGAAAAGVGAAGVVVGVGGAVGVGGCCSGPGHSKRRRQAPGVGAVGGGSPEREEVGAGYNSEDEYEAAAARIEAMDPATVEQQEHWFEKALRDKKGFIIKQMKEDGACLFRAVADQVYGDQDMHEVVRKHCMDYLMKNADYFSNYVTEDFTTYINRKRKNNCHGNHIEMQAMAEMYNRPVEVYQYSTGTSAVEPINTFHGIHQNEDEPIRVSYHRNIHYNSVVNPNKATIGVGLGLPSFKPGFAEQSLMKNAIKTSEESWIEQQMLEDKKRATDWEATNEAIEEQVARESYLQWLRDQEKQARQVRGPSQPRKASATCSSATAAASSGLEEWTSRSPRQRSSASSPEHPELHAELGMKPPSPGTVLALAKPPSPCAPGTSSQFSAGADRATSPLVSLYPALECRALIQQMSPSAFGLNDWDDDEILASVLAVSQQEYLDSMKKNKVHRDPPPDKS
Summary of the method: as §1

Measured: log2 ratio of Biotin-Ahx-Ub-VS probe labelling

O=C(CCl)N1CCOC2(CCC2)CC1
inactive: ALG13 -0.588 | ATXN3 -0.29 | BAP1 -0.305 | EIF3F -0.12 | EIF3H 0.0846 | FAM105A -0.0165 | OTUB1 -0.14 | OTUD4 -0.374 | OTUD5 -0.595

From the supplement of paper PMC11732987, “Enantioselective OTUD7B fragment discovery through chemoproteomics screening and high-throughput optimisation” (Communications Chemistry, 2025)
